This passage reports growth results from PubChem BioAssay (NCI).

Several values for one entry are separate records, joined by “and”; a condition that tells them apart may be missing. Equal entries are not always repeated. This is part of a sample that, as a whole, favours compounds with a hit. Of some 83,000 tested, about 20% had one in any assay.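 Cells were grown in 96-well plates and exposed to the test compound at a single concentration for 48 hours; results are reported as percent growth, with values below 10 considered active.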 Values without a mark were called inactive. Activity calls are given as the source filed them.

For the experiment, the system named is MDA-MB-468 breast. As to the kind of experiment: NCI-60 one-dose screen, 48 h (100 = growth as untreated, 0 = no growth, -100 = all killed). As to conditions: 10 µM unless noted.
For `COc1cc(C(=O)Nc2cc(O)c(CC=C(C)C)c(O)c2)cc2c1O[C@]1(C)CC[C@@H](O)C(C)(C)[C@H]1C2`, the growth is 36.3%.

With `CCOC(=O)CC(S(=O)(=O)c1ccccc1)S(=O)(=O)c1ccccc1`, the growth was 23.2%.

For `CC/C(=N\N=C(/CC)c1ccc(Br)cc1)c1ccc(Br)cc1`, the growth was 110%.

Consider `O=C(O)c1cc(=O)[nH]c(=O)[nH]1`, for which the growth was 97.9% and 80.6%.

On to `O=C1CCC(N2C(=O)c3cccc(NCCOCCOCCNC(=O)c4cc5c(o4)C(=O)c4ccccc4C5=O)c3C2=O)C(=O)N1` (stereo not given), for which the growth was -41.6% (active).

Take `C#CCNC(=O)[C@H](CC)[C@H]1CC[C@H](C)[C@H]([C@@H](C)[C@H](O)[C@H](C)C(=O)[C@H](CC)C2O[C@]3(C=CC(=O)[C@]4(CC[C@@](C)([C@H]5CC[C@](O)(CC)[C@H](C)O5)O4)O3)[C@H](C)C[C@@H]2C)O1` (stereo not given in full): the growth is 9.34% (active).

Take `O=c1oc2ccc(F)cc2c(=O)n1-c1ccc(Cl)cc1F`: the growth is -1.59% (active).

Take `COc1cccc(-c2nc3sccn3c2-c2ccnc(NCCCNS(=O)(=O)c3ccccc3)c2)c1`: the growth was 1.62% (active).

Turning to `CC(C)/C(=N/O)c1ccccc1`, the growth is 105%.

Turning to `CCN1C(=O)/C(=C/C(=O)OC)S/C1=N\NC(=O)c1cc2ccc1/C=C\c1ccc(cc1)/C=C\2`, the growth was 87.3%.

Take `O=c1c(Cc2ccc(F)cc2)cc(-c2ccccc2)nn1C/C(=N/O)c1ccccc1`: the growth is 41.2%.

For the molecule `CCN1C(=O)N(CC)C2C1NN=c1s/c(=C\c3ccc(OC)cc3)c(=O)n12` (stereo not given), the growth is -0.192% (active).

Turning to `Cc1ccc(Cl)cc1N1C(=O)CC(Sc2ccccc2N)C1=O` (stereo not given), the growth was 108%.

Take `O=c1c2ccccc2sc2c(NCCN3CCOCC3)nc3ccccc3c12`: the growth is 59.4%.

Take `CCOC(=O)/C(=C\c1ccccc1Cl)P(=O)(OCC)OCC`: the growth was 43.5%.

Consider `O=C1OC(=O)C2C1CC=CC2c1ccccc1` (stereo not given), for which the growth was 93.3%.

Turning to `CS(=O)(=O)c1ccc(/C=C\C(=O)O)cc1`, the growth is 93.6%.

Turning to `O=C(CN1CCN(c2ccc(Cl)cc2)CC1)N1CCN(c2nnc(-c3ccc(Cl)cc3)c(-c3ccc(Cl)cc3)n2)CC1`, the growth is 87.5%.

Turning to `O=C(O)c1cn(C2CC2)c2cc(N3CCN(C(=O)c4cc(-c5ccc(Cl)cc5)nc5ccccc45)CC3)c(F)cc2c1=O`, the growth was 99%.

Regarding `CN1CCN(c2nc(Nc3ccc(O)cc3)nc3ccccc23)CC1`, the growth was 75.2%.

As for `Cc1nc(/N=C(\N)NC(=O)Nc2ccccc2Cl)sc1C`, the growth is 2.23% (active).

Take `CC(C)(C)[Si](C)(C)OCC1OC(n2cnc3c(N)ncnc32)CC1OS(C)(=O)=O` (stereo not given): the growth is 99.7%.

In the case of `O=c1c2cc(F)ccc2sc2c(NCCCN3CCCC3)nc3ccccc3c12`, the growth was -13.7% (active).

Take `CC1OC(Oc2c(-c3ccc(O)c(O)c3)oc3cc(O)cc(O)c3c2=O)C(O)C(O)C1O` (stereo not given): the growth was 102%.

`O=C1Nc2ccc(Cl)cc2/C1=N/N=C(c1ccccc1)c1ccccc1`: the growth was 107%.

On to `COc1ccccc1/C=C/C(=O)CCC(=O)O`, for which the growth was 124%.

Take `O=C(Cc1ccccc1)Cc1ccccc1`: the growth is 99.5%.

For `CCn1c(SCC(=O)c2ccc(Br)cc2)nnc1-c1ccncc1`, the growth is 108%.

For `Cn1cccc1/C=C1/SC(=S)N(CCc2ccc(O)cc2)C1=O`, the growth was 10.3%.

As to `CC(=O)N1CCN(CCNC(=O)n2cc(-c3ccncc3)c(-c3cc(O)cc(Cl)c3)n2)CC1`, the growth is 32.4%.

On to `S=c1[nH]ccn1-c1c(Cl)cccc1Cl`, for which the growth is 110%.

Regarding `CC(=O)Nc1ccc2c(c1)C(=O)c1cccc(C(=O)O)c1-2`, the growth was 90.9%.

For the molecule `O=C1N=c2ccccc2=C1c1sc(=Nc2ccccc2)n(Nc2ccccc2)c1O`, the growth is 123%.

For `CC1(C)C(=O)/C(=C\c2ccccn2)C[C@]2(C)[C@H]3CC[C@@H]4[C@@H](C(=O)/C=C/c5ccccn5)CC[C@@]4(C)[C@]3(C)CC[C@@H]12`, the growth was -50.6% (active).

Take `Cc1ccc2c(c1)C(C)Cc1c(N(C)C)ncnc1N2C` (stereo not given): the growth is 13%.

Consider `CN1CCN(c2ccc(Nc3ncc(Cl)c(NC[C@@H]4CCCO4)n3)cc2)CC1`, for which the growth was 30.7%.

Turning to `O=[N+]([O-])c1cc(Br)cc2c1[nH]c1ccc(Br)cc12`, the growth was 70.3%.

`C=C1C(=O)O[C@H]2[C@H]1CC/C(COC(=O)NCc1ccccc1OC)=C\CC[C@@]1(C)O[C@@H]21`: the growth was 42.2%.

For `O=C(Nc1cc(C(F)(F)F)cc(C(F)(F)F)c1)c1cc(Cl)ccc1O`, the growth is -24% (active) and -1.83% (active).

`N#C/C(=C/N1C(=O)/C(=C/c2ccc([N+](=O)[O-])cc2)SC1=S)c1nc2ccccc2s1`: the growth is 84%.
